A selection: hits, their analogues and other compounds. The true share with any hit is near 21%.
ClpP mod: qHTS Assay for Activators of ClpP. ATP-dependent Clp protease proteolytic subunit (Bacillus subtilis (strain 168)), P80244. purified B. subtilis ClpP, FRET peptide cleavage, 20 min. Potency, µM (top dose mostly 57.5 µM), for inactives: top-dose activity change, negative = active. 340,000 compounds, 1.9% hits. AID 651965, 2013; active = well fitted falling curve with a large enough effect; inconclusive = small, poorly fitted or top-dose-only effect; inactive = no such curve, though single readings can be large or run the other way; note: potency is the fitted concentration of half-maximal effect; the source files actives as falling curves though it sought activators and does not explain the sign; nearly all actives have a fitted effect of over 65% in size
Target sequence (P80244 whole entry, looked up): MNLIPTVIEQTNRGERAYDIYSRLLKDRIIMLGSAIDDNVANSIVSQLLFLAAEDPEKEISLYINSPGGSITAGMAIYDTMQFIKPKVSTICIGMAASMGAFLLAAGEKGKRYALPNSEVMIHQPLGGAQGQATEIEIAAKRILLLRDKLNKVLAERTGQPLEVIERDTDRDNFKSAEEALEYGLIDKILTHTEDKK
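FRET quenching reversal measured ClpP activation: 10 microg/mL B. subtilis ClpP at pH 8 with the FRET-FV decapeptide, read at 430 nm after 320 nm excitation. The 20-min minus 0-min signal was scaled between DMSO/no-enzyme wells and ADEP (5.8 microM final).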
IL-1B inflam inh: blocks inflammasome-driven IL-1 beta release; THP-1 LPS/ATP IL-1B secretion, AlphaLISA, 16 h; stronger effect = lower value; activity change, % at 57.5 µM; AID 743279; 360,000 compounds, 4.7% hits; in the data active = activity change below about -50%; inconclusive = mostly about -30% to -49%; note: % is set by controls: 0 for no effect and ±100 for the full control effect
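Secreted IL-1B measured by AlphaLISA bead assay after 16 h compound exposure of THP-1 cells; compounds (final up to 57.5 uM) added 1 h before LPS (250 ng/mL) and ATP (1.25 mM) stimulation; lower signal means less secretion.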
TDP1 cell CPT: DT40-hTDP1 cell growth loss with CPT; chicken DT40 Tdp1-/-;hTDP1 cells + 20 nM CPT, ATP luminescence, 48 h; Potency, µM (titrated, usually from 46.2 µM), for inactives: top-dose activity change, negative = growth inhibition, most hits filed as inhibitors; 420,000 compounds, 12% hits; note: potency is the fitted concentration of half-maximal effect; % is set by controls: 0 for no effect and ±100 for the full control effect; nearly all actives have a fitted effect of over 55% in size
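Chicken DT40 Tdp1-/- cells stably complemented with human TDP1 were seeded at 400 cells/well in medium containing 20 nM camptothecin, exposed to pin-transferred compounds, and grown at 37 °C for at least 48 hr. Viability was read as ATP luminescence.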
D3 ag: agonists of human D3 dopamine receptor; P35462; D3R DiscoveRx beta-arrestin cells, luminescence, 90 min; max activation, %; 410,000 compounds, 0.58% hits; AID 652048; in the data active = max activation above about 30%; note: 0% is about no effect
Target sequence (P35462 whole entry, looked up): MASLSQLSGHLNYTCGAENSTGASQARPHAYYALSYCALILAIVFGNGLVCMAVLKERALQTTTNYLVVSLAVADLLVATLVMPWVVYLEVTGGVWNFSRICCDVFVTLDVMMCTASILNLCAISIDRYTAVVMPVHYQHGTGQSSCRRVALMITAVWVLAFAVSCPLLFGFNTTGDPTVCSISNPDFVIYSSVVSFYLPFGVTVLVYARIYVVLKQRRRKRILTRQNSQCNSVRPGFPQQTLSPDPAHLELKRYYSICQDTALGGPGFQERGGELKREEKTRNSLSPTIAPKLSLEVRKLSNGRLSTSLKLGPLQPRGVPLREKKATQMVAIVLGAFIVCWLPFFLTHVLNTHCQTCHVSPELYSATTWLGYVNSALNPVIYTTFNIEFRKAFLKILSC
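Cells at 1500/well, incubated overnight, then treated with pinned compounds (dopamine as control) for 90 min at 37 degrees C. DiscoveRx reagent added for 30 - 60 minutes at room temperature; luminescence read.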
D3 antag: D3 dopamine receptor (human) antagonism; P35462; D3R cells, DiscoveRx beta-arrestin luminescence, antagonist mode; stronger effect = lower value; max response, negative = inhibition, %; 360,000 compounds, 2.5% hits; in the data active = max response below about -50%; inconclusive = no clear call, values can overlap the other calls; note: % is set by controls: 0 for no effect and ±100 for the full control effect
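Cells expressing the human receptor were seeded at 1500 cells/well, incubated overnight at 37 degrees C in 5% CO2, then exposed to library compounds with dopamine controls for 90 minutes at 37 degrees C before luminescent detection.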
DT40 TDP1 no CPT: qHTS for Inhibitors of human tyrosyl-DNA phosphodiesterase 1 (TDP1): qHTS in cells in absence of CPT | DT40 Tdp1-/- hTDP1 cells, no CPT, ATP luminescence, 48 h | Potency, µM (top dose mostly 46.2 µM), without a hit: at the top dose activity change, negative = growth inhibition, hits mostly inhibitors | 420,000 compounds, 15% hits; note: potency is the fitted concentration of half-maximal effect; % is set by controls: 0 for no effect and ±100 for the full control effect; nearly all actives have a fitted effect of over 55% in size
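A cellular qHTS used chicken DT40 cells lacking endogenous Tdp1 but carrying stably transfected human TDP1. Compounds were applied without camptothecin, and cell growth kinetics were judged by ATP-dependent luminescence after ≥48 hr.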
* hit, by the source's call; ? = inconclusive; nt = no result shown. Unless noted, calls come from the whole dose curve; as a rule, active = well fitted inhibition curve with a large enough effect; inconclusive = small, poorly fitted or top-dose-only effect; inactive = flat fitted curve, though single readings scatter.

SMILES	ClpP mod	IL-1B inflam inh	TDP1 cell CPT	D3 ag	D3 antag	DT40 TDP1 no CPT
CNC[C@H]1Oc2c(NS(=O)(=O)c3cccs3)cccc2C(=O)N([C@H](C)CO)C[C@@H]1C	-3%	24	-10%	-19	-19	-8%
Cc1cn([C@H]2C[C@H](N=[N+]=[N-])[C@@H](CO)O2)c(=O)[nH]c1=O	1%	83	21µM*	6	15	7.5µM*
CC(C)(C)n1nnnc1C(CCc1ccccc1)N1CCN(C/C=C/c2ccccc2)CC1 (configuration not stated)	0%	-27	?	-5	-91*	15µM*
O=C(O)C1CCCCC1C(=O)Nc1ccc(S(=O)(=O)N2CCCCC2)cc1 (configuration not stated)	nt	28	-9%	-5	-24	-7%
CC/C(=N\NC(=O)c1nnn(-c2nonc2N)c1-c1cccs1)c1ccccc1	nt	-6	-22%	-7	-15	?
COC(=O)C(C)n1nnc2sc(-c3ccccc3)cc2c1=O (configuration not stated)	-3%	-9	?	-5	0	18µM*
CC1CCN(S(=O)(=O)c2ccc3nc(-c4cccnc4)cc(C(=O)NCCCOC(C)C)c3c2)CC1	1%	nt	4%	-8	nt	11%
Cc1c(C(=O)N2CCC(C)CC2)c(S(=O)(=O)NCc2ccccc2)c(C)n1C	0%	nt	-1%	1	nt	-9%
Cc1[nH]c2ccccc2c1C(=O)C(=O)N1CCN(c2ccccc2)CC1	1%	15	-23%	-1	-1	-20%
COCCN(CC(=O)Nc1ccccc1C(F)(F)F)C(=O)/C=C/c1ccc2ccccc2n1	1%	19	-26%	1	21	?
COc1cccc(CNC(=O)CCCC(=O)NC(C)CCc2ccccc2)c1 (configuration not stated)	1%	27	-8%	3	93	-21%
Cc1cccc(-c2noc(CN(C(=O)c3ccc4c(c3)OCO4)C(C)C)n2)c1	?	-13	18µM*	2	6	?
Cc1ccc(Cl)cc1-n1ncc2c(NCCc3ccccc3)ncnc21	-5%	nt	16µM*	11	nt	21µM*
Cc1ccc(N2C(=O)CCSC23C(=O)N(Cc2ccccc2)c2ccccc23)cc1F (configuration not stated)	-2%	nt	21µM*	0	nt	12µM*
Nc1[nH]c(C(=O)c2ccccc2)c(-c2ccccc2C(F)(F)F)c1C(=O)NCCc1cccs1	2%	0	-7%	-6	0	-13%
O=C(NCc1ccc2c(c1)OCO2)c1cc(-c2ccncc2)nc2ccccc12	nt	3	16µM*	-9	5	?
C=CCn1c(Cc2cccc3ccccc23)n[nH]c1=S	-3%	84	21µM*	4	-17	?
O=C(NCc1ccc(F)cc1)c1cnc(N2CCOCC2)c2ccccc12	-9%	nt	?	8	nt	16µM*
Cc1oc2c(c1C(=O)Nc1ccc(OC(F)(F)F)cc1)C1=NCCN1C=N2	0%	nt	-2%	-9	nt	-3%
Cc1ccc(NC(=O)CSc2cn(CC(=O)N3CCOCC3)c3ccccc23)cc1Cl	0%	nt	21µM*	18	nt	21µM*
Cc1nn(-c2ccccc2)c(C)c1/C=N\N1CCN(c2ccc(Cl)cc2)CC1	-1%	-16	18µM*	10	-2	10µM*
CCN1CCc2nc3ccccc3c(C(=O)Nc3ccc(C#N)cc3)c2C1	-11%	23	?	-3	5	?
CCCS(=O)(=O)c1ncc(Cl)c(C(=O)Nc2c(C(=O)c3ccccc3)oc3ccccc23)n1	-1%	nt	-3%	3	nt	?
COc1ccc(C(CNC(=O)c2ccc(Cl)c(S(=O)(=O)N3CCCC3)c2)N2CCCC2)cc1 (configuration not stated)	-2%	?	-20%	-18	-77*	?
CCCOc1ccccc1C(=O)N(Cc1ccc(C)o1)C1CCS(=O)(=O)C1 (configuration not stated)	0%	7	-29%	-2	7	?
SMILES	ClpP mod	IL-1B inflam inh	TDP1 cell CPT	D3 ag	D3 antag	DT40 TDP1 no CPT
C[C@H](CO)N1C[C@H](C)[C@@H](CN(C)C(=O)c2cccnc2)Oc2ncc(Br)cc2C1=O	0%	6	1%	9	24	4%
Cc1ccc2nc(SCc3nc4ccccc4c(=O)[nH]3)[nH]c2c1	nt	-98*	?	0	-12	21µM*
CCc1cc(C(=O)N2CCN(C(=O)c3ccco3)CC2)sc1C	28µM*	-4	-5%	5	5	-24%
C#CCNC(=O)C[C@@H]1C[C@@]2(C(=O)OCC)CCCC=C2N(Cc2ccc(Cl)cc2Cl)C1=O	0%	-19	?	1	5	?
CCCCn1nnnc1C(c1ccccc1)N1CCCN(Cc2ccc(F)cc2)CC1 (configuration not stated)	-3%	?	?	-13	-69*	?
CCOC(=O)C1=C(CS(=O)(=O)c2ccc(C(C)(C)C)cc2)NC(=O)NC1c1cccc(OC)c1 (configuration not stated)	-4%	nt	16µM*	-12	nt	16µM*
COc1ccc(Cl)cc1CC=NNC(=O)c1cccc(C)c1O	-11%	22	13µM*	-17	-2	13µM*
COc1ccc(CC(=O)OCC(=O)Nc2ccc3c(c2)OCO3)cc1	nt	16	15%	4	16	-17%
COc1ncccc1C(=O)N1CCC(n2nccc2NC(=O)CC(C)C)CC1	0%	-22	-5%	-11	-52*	-3%
COc1ccccc1CN1CCN(C(=O)c2ccco2)CC1	-5%	-5	5%	32*	19	-4%
COc1cccc(-c2cncnc2Nc2ccc(F)cc2)c1	nt	nt	-27%	nt	nt	-8%
Cc1ccc(-c2cn3c(n2)sc2cc(C(=O)NC4CCCCCC4)ccc23)cc1	-13%	nt	10µM*	-20	nt	16µM*
CCN(c1ccccc1)S(=O)(=O)c1ccc(Oc2ccc(C(C)=O)cc2OC)nc1	-1%	14	?	0	2	16µM*
